Measured values taken from PubChem BioAssay (NCI).
Compounds without any hit were thinned out: in the full panel of roughly 79,000, 15% have a hit. Cut-off read from the data, not from the text of the source: active = growth inhibition above about 70%; inactive = the rest.

What was measured:
[1] = NCI Yeast Anticancer Drug Screen. Data for the rad50 strain (AID 155);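 note: 0% = growth of vehicle-only cultures of the same strain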; conditions: S. cerevisiae rad50 strain growth inhibition; at 50.0 µM; stronger effect = higher value
In short: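 Genetically altered yeast (DNA repair pathway); compound treatment; growth inhibition vs vehicle ctrl.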

[2] = NCI Yeast Anticancer Drug Screen. Data for the mec2-1 strain (AID 157); conditions: S. cerevisiae mec2-1 strain, at 50.0 µM, stronger effect = higher value
In short: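 Using mec2-1 yeast: add compound, measure growth, express inhibition versus vehicle-treated cultures.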

[3] = NCI Yeast Anticancer Drug Screen. Data for the sgs1 mgt1 strain (AID 161);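 note: 0% = growth of cultures given vehicle only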; conditions: S. cerevisiae sgs1 mgt1 strain, at 50.0 µM, stronger effect = higher value
In short: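 This yeast growth screen uses a strain with defined DNA-repair lesions; compound-treated growth is compared with vehicle-treated growth.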

[4] = NCI Yeast Anticancer Drug Screen. Data for the cln2 rad14 strain (AID 165);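 note: 0% = growth equal to vehicle treated cultures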; conditions: S. cerevisiae cln2 rad14 strain, at 50.0 µM, stronger effect = higher value
In short: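 Yeast strain cln2 rad14, bearing defects in cell cycle control and DNA repair, serves as the test system; values reflect growth inhibition compared with vehicle.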

[5] = NCI Yeast Anticancer Drug Screen. Data for the bub3 strain (AID 167); conditions: S. cerevisiae bub3 mutant strain, at 50.0 µM, stronger effect = higher value
In short: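 Yeast carrying a defined mutation is treated with each compound, and growth is compared with that of vehicle-exposed cells to give inhibition.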

[6] = NCI Yeast Anticancer Drug Screen. Data for the mlh1 rad18 strain (AID 175); conditions: S. cerevisiae mlh1 rad18 strain growth inhibition; at 50.0 µM; stronger effect = higher value
In short: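 Steps: expose repair-defective yeast to compound; measure growth; express inhibition against vehicle-treated controls.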

Measured: growth inhibition

O=C1OC(c2ccccc2)(c2ccc(Cl)cc2)CC1/C=C(\c1ccccc1)c1ccc(Cl)cc1 (stereo not given)
inactive: [1] -2% | [2] 6.65% | [3] 6.6% | [4] -10.4% | [5] -7.4% | [6] 3.65%

CN(C)c1ncnc2nc[nH]c12
inactive: [1] -14.6% | [2] 0.7% | [3] -6.1% | [4] -14.4% | [5] -2.6% | [6] 16.3%

O=[N+]([O-])c1ccc2[nH]c3nc4ncccc4nc3c2c1
inactive: [1] -3.4% | [2] 3.35% | [3] 4.7% | [4] -20.1% | [5] 0.25% | [6] 0.7%

Cc1cc[n+](C)c(-c2ccccc2)c1
inactive: [1] 5.65% | [2] -2.25% | [3] 7% | [4] 21.2% | [5] 5.9% | [6] 11.6%

CCCCCCCCCC(=O)OC
inactive: [1] -24.1% | [2] -16.9% | [3] 8.4% | [4] -12.8% | [5] -0.25% | [6] 6.2%

CNc1ccccc1C(=O)N/N=C\c1ccc(Cl)cc1Cl
inactive: [1] -7.75% | [2] -4.9% | [3] -1.3% | [4] -2.85% | [5] -10.1% | [6] -5.15%

Clc1ccccc1-c1c2ccccc2cc2ccc3ccccc3c12
inactive: [1] -6.75% | [2] -11.6% | [3] -3.85% | [4] -39.5% | [5] 18.9% | [6] -12.4%

c1ccc2sc(SCSc3nc4ccccc4s3)nc2c1
inactive: [1] 2.65% | [2] -31.9% | [3] -18.1% | [4] -13.7% | [5] -1.05% | [6] -30.9%

Nc1ccnc(=O)[nH]1
inactive: [1] -3.5% | [2] -11.7% | [3] -18.8% | [4] -20.8% | [5] 3.3% | [6] -36.8%

O=C(O)/C=C/c1ccc(C(NC(=O)N2C(=O)C=CC2=O)NC(=O)N2C(=O)C=CC2=O)cc1
inactive: [1] 37.8% | [2] 15.8% | [3] 42.3% | [4] 15.7% | [5] 13.3% | [6] 19%

Nc1nc(=O)n(CCCOc2ccc([N+](=O)[O-])c(Cl)c2)cc1-c1ccc(Cl)c(Cl)c1
inactive: [1] -1.2% | [2] -8.2% | [3] -5.4% | [4] -21.4% | [5] -3.15% | [6] 6.2%

C/C(=N\N)C1C(=O)c2ccccc2C1=O
inactive: [1] 6.1% | [2] 5.05% | [3] 13.7% | [4] 20.8% | [5] 8.8% | [6] 11.3%

CCOc1c(N=Nc2ccc([N+](=O)[O-])cc2)c(C)nn1C(N)=S
inactive: [1] -8% | [2] 8.05% | [3] 15.3% | [4] -27.4% | [5] 13.1% | [6] 15.9%

O/N=C(\c1ccccc1)c1ccc2ncccc2c1
inactive: [1] 37% | [2] 41.2% | [3] 27.9% | [4] 2.8% | [5] 7.45% | [6] 23.3%

COc1ccc(-c2cc(=O)c3c(O)cc(O)c(-c4cc(-c5cc(=O)c6c(O)cc(OC)cc6o5)ccc4OC)c3o2)cc1
inactive: [1] 39.1% | [2] 17.1% | [3] 5.55% | [4] 24.6% | [5] 27.3% | [6] 20%

CN1C(=O)C2(C=CCCC2)c2ccccc21 (stereo not given)
inactive: [1] -10.5% | [2] -8.4% | [3] -0.7% | [4] -14.3% | [5] -0.5% | [6] -10.4%

NC(=S)c1cccc(C(N)=S)n1
inactive: [1] 18.7% | [2] 19.9% | [3] 23.9% | [4] -27.9% | [5] 22.6% | [6] 26.6%

NCC(O)C(F)(F)F (stereo not given)
inactive: [1] -5.2% | [2] -7.9% | [3] -27.3% | [4] -15.1% | [5] 1.75% | [6] -14.5%

COC(=O)C(N)C(C)(C)S (stereo not given)
inactive: [1] -9.9% | [2] -2.75% | [3] -3.65% | [4] -10% | [5] 6.85% | [6] 2.5%

[N-]=[N+]=Nc1c(Cc2ccccc2)c(Cl)nc2ccccc12
inactive: [1] 40.5% | [2] 57.9% | [3] 62.5% | [4] 53.7% | [5] 65% | [6] 40.8%

COC(=O)CCNc1c(OC)ccc2ccccc12
inactive: [1] 22.1% | [2] 3.85% | [3] 11.8% | [4] 17.9% | [5] 28.4% | [6] -5%

COC(=O)[C@@]12OC[C@]34[C@H]([C@@H](O)[C@@H]1O)[C@@]1(C)CC(=O)C(O)=C(C)[C@@H]1C[C@H]3OC(=O)[C@H](OC(=O)/C=C(\C)C(C)CO)[C@@H]24 (stereo not given in full)
inactive: [1] -0.7% | [2] -16.7% | [3] -13.3% | [4] -1.7% | [5] -18.9% | [6] -28.8%

NC(=S)Cc1ccccn1
inactive: [1] -1.45% | [2] 15.5% | [3] 9.25% | [4] -19.1% | [5] -4.45% | [6] 6.55%

COC(=O)c1ccc(C(=O)OC)c2nn3c(N)nnc3nc12
inactive: [1] 8.85% | [2] 15% | [3] 7.55% | [4] -12.4% | [5] 9.15% | [6] 2.9%

Cc1c(F)cc(I)cc1[N+](=O)[O-]
inactive: [1] -3.7% | [2] -9.1% | [3] -11% | [4] 6.9% | [5] 1% | [6] -16.6%

Clc1ccc(NC2=NCCN=C(Nc3ccc(Cl)cc3)SS2)cc1
inactive: [1] 23.7% | [2] 14.2% | [3] 39.8% | [4] 17.4% | [5] 37.5% | [6] 20.7%

CCOc1c(N=Nc2ccc(Br)cc2)c(C)nn1C(N)=S
inactive: [1] -4.5% | [2] 33.9% | [3] 26.1% | [4] -0.3% | [5] 31.2% | [6] 45%

Cc1ccc(S(=O)(=O)C2(NC(=O)c3ccc(Cl)cc3)CC2)cc1
inactive: [1] 10.6% | [2] 15.5% | [3] -6.9% | [4] 5.4% | [5] -11.5% | [6] -2.4%

C=C1C(OC(=O)/C=C/c2ccccc2)CC(OC(C)=O)C2(C)C1CC1CC(OC(C)=O)C(C)=C(C(OC(C)=O)C2OC(C)=O)C1(C)C (stereo not given)
inactive: [1] 38.5% | [2] 6.35% | [3] 14.1% | [4] 21.4% | [5] 25.4% | [6] 24.5%

O=C(CC1CCCCC1)OCC1CCCO1 (stereo not given)
inactive: [1] -7.1% | [2] -25.6% | [3] -18.4% | [4] -4.15% | [5] -6.95% | [6] 4.55%

CSCCC(N)C(=O)NCCNc1ccc(NCCNC(=O)C(N)CCSC)c2c1C(=O)c1ccccc1C2=O (stereo not given)
inactive: [1] -8.05% | [2] -0.9% | [3] -29% | [4] -0.5% | [5] -30.4% | [6] -44.4%

c1ccc(-c2nnc(-c3ccc4ccccc4c3)o2)cc1
inactive: [1] -0.1% | [2] -6.5% | [3] 1.1% | [4] -40% | [5] 13.4% | [6] -2%

Cc1nc2ccccc2nc1C1=C(O)c2ccccc2CC1=O
inactive: [1] 0.85% | [2] 8.6% | [3] 10.1% | [4] -71.2% | [5] -10.2% | [6] 1.35%

O=[N+]([O-])c1cc(Cl)cc2c1nc(NCCCO)c1ccccc12
inactive: [1] -0.8% | [2] 7.35% | [3] -0.3% | [4] -7.95% | [5] -7.65% | [6] 27.9%

COc1c(C)c(C)c(OC(C)=O)c(C)c1Br
inactive: [1] -10.2% | [2] -4.9% | [3] -1.95% | [4] -3.1% | [5] -2.1% | [6] -9.3%

C=CCC1(C)C(=O)CCC1=O
inactive: [1] -18.5% | [2] -5.8% | [3] 0.6% | [4] -12.6% | [5] 1.15% | [6] -4.1%

Cc1c(O)ccc2c1CCCC2
inactive: [1] 7.05% | [2] 5.75% | [3] -4.8% | [4] -34.2% | [5] 6.1% | [6] 4.65%

O=C(c1ccccc1)N(Cc1ccccc1)Cc1ccccc1
inactive: [1] 1% | [2] 35.1% | [3] 26.4% | [4] -34.2% | [5] 41% | [6] 28.2%

CC(O)CN1CCN(CC(C)O)C(C)C1 (stereo not given)
inactive: [1] -10.1% | [2] 1.65% | [3] 0% | [4] 1.35% | [5] -7.2% | [6] 4.75%

NC(=O)CN(CC(N)=O)CC(N)=O
inactive: [1] -0.7% | [2] -11.7% | [3] 1.75% | [4] -2.85% | [5] -3.65% | [6] -7.9%
